In all, about 2,100 compounds went through this assay and about 1,100 (52%) were called active. Another 29% or so got no clear call; they are omitted. Calls come from the whole dose curve; as a rule, active = well fitted inhibition curve with a large enough effect; inconclusive = small, poorly fitted or top-dose-only effect; inactive = no such curve, though single readings can be large or run the other way. So high a share suggests a set chosen from earlier hits. Some of the results follow.
What follows are molecules tested against DNA dC->dU-editing enzyme APOBEC-3F (Homo sapiens) (UniProt Q8IUX4) (assay: qHTS for inhibitors of Vif-A3F interactions: Cherry picks counterscreen). Settings: HeLa A3F-eYFP/Vif cells, eYFP fluorescence, 24 h; series mostly up to 46.1 µM; activity, negative = inhibitor: at the top concentration.
Outline: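 Rescue of Vif-driven A3F-eYFP degradation read as cellular eYFP fluorescence after 24 h compound exposure (several concentrations) in stable HeLa cells; MG132 (2 mM stock) as positive control.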
% is set by controls: 0 for no effect and ±100 for the full control effect; potency is the fitted concentration of half-maximal effect.
Note: nearly all actives have a fitted effect of over 65% in size.

Chain of DNA dC->dU-editing enzyme APOBEC-3F (Homo sapiens) (Q8IUX4 whole entry, looked up): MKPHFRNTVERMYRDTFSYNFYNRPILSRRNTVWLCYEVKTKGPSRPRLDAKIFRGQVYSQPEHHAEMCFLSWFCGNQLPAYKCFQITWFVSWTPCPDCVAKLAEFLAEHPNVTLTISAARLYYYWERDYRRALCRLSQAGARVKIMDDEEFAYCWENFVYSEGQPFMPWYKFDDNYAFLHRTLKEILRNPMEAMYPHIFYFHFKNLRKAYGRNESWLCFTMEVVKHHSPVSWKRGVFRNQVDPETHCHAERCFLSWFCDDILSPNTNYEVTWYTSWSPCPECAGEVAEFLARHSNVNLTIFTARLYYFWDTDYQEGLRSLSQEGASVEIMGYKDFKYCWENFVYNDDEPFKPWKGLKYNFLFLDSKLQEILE

| SMILES | activity, negative = inhibitor | Potency |
| --- | --- | --- |
| CC(=O)c1sc(N/N=C\c2c(O)ccc3ccccc23)nc1C |  | 14 µM (active) |
| Cc1ccc(S(=O)(=O)Nc2cc(Cl)c(O)c3ncccc23)cc1 | -18.6% [at 36.9 µM] (inactive) |  |
| N#CC(=Cc1ccccn1)c1nc(-c2ccc(Cl)cc2)cs1 |  | 12.5 µM (active) |
| CCCOc1ccc(N)cc1N | -4.55% (inactive) |  |
| Cc1noc(C)c1COc1cccc(C(=O)OCC(=O)N2CC(=O)Nc3ccccc32)c1 |  | 6.27 µM (active) |
| CCC(=O)OCc1cnc(C)c2oc(=O)c(C(=O)Nc3ccccc3C(F)(F)F)cc12 | -17.4% (inactive) |  |
| COc1ccc(S(=O)(=O)NN(C)c2nc(C(F)(F)F)nc3ccccc23)cc1 |  | 11.2 µM (active) |
| CN(C)c1ccc(/C=C2/C[N+](C)(C)C/C(=C/c3ccc(N(C)C)cc3)C2=O)cc1 |  | 7.31 µM (active) |
| O=C(CCc1ccccc1)Nc1ccc(Cl)cn1 |  | 3.96 µM (active) |
| COc1ccc(-c2ccc3c(c2)S(=O)(=O)c2cccc(C(=O)NCc4cccc(OC(F)(F)F)c4)c2C3=O)cc1OC |  | 3.66 µM (active) |
| Cc1[nH]c2ccccc2c1/C=C/C(=O)c1ccccc1 |  | 23.1 µM (active) |
| COc1ccc(/C=N/NC(=O)c2cc3c(OC)ccc(OC)c3[nH]2)cc1O |  | 4.44 µM (active) |
| CC(C)N1CCc2c(sc(NC(=O)c3ccc(S(=O)(=O)N4CCOCC4)cc3)c2C#N)C1 |  | 20.6 µM (active) |
| CCCCN1C(=O)/C(=C2/Sc3ccccc3N2C)S/C1=N\c1ncn[nH]1 |  | 20.6 µM (active) |
| Cc1ccc2c(/C=C/c3c[nH]c4ccccc34)ccnc2c1C |  | 8.2 µM (active) |
| O=[N+]([O-])c1ccccc1SNc1ccccc1 | -29% [at 36.9 µM] (inactive) |  |
| CCCCCCCNc1ccc(/C=C/c2ccnc3ccccc23)cc1 |  | 23.1 µM (active) |
| COC(=O)c1cccc(NS(=O)(=O)c2ccc(OC)cc2)c1C |  | 3.53 µM (active) |
| COc1ccccc1-c1cc(C(=O)NN)[nH]n1 | -2.26% [at 36.9 µM] (inactive) |  |
| COc1cc(C(=O)Nc2ccc3ccccc3c2)cc(OC)c1OC |  | 3.14 µM (active) |
| CCCCN(CCC(=O)O)c1ccc(/C=C/c2ccnc3ccccc23)cc1 |  | 18.4 µM (active) |
| COc1ccc(NC(=O)c2oc3ccc(S(=O)(=O)N4CCOCC4)cc3c2C)cc1 | -10.1% [at 36.9 µM] (inactive) |  |

| SMILES | activity, negative = inhibitor | Potency |
| --- | --- | --- |
| CCOc1ccc(C2CC(c3c(O)c4ccccc4oc3=O)=NN2c2ccccc2)cc1OC (centres undefined) |  | 14.6 µM (active) |
| CC(C)Cn1c(N)c(C(=O)COC(=O)c2ccc([N+](=O)[O-])o2)c(=O)n(C)c1=O | -5.06% [at 36.9 µM] (inactive) |  |
| S=C(NN=Cc1ccccn1)Nc1ccccn1 | 13.5% (inactive) |  |
| O=C1/C(=C/c2ccc(O)cc2)SC(=S)N1Cc1cccnc1 | 8.88% (inactive) |  |
| O=C(COc1ccccc1)NC(=S)Nc1cccc2c(O)cccc12 | -26.3% [at 36.9 µM] (inactive) |  |
| COc1ccc(-n2c(O)c(/C=N/NS(=O)(=O)c3cccc([N+](=O)[O-])c3)c3ccccc3c2=O)cc1OC |  | 14 µM (active) |
| CCc1ccc(C(=O)NC(=S)Nc2ccc(N3CCOCC3)cc2)cc1 | 3.84% (inactive) |  |
| C/C(=N\NC(N)=S)C12CC3CC(CC(C3)C1)C2 | -4.36% [at 36.9 µM] (inactive) |  |
| N#Cc1cc2ccccc2nc1SCc1ccccn1 |  | 16.4 µM (active) |
| O=C1CSC(=S)N1Cc1cccnc1 |  | 13 µM (active) |
| CSc1cccc(NC(=O)c2cc3c(COC(C)=O)cnc(C)c3oc2=O)c1 | 3.84% (inactive) |  |
| COc1cccc(/C(O)=C/c2nc3ccc(C(=O)NCCc4ccc(Cl)cc4)cc3[nH]c2=O)c1 |  | 16.4 µM (active) |
| COc1cc(C2c3cc4c(cc3OC(C)(N3CCCC3)C2C)OCO4)cc(OC)c1OC (centres undefined) |  | 1.25 µM (active) |
| CCOC(=O)C(=Cc1ccc(-n2ccnc2)cc1)C(=O)OCC |  | 12.5 µM (active) |
| Cc1cc(N)cc(C)c1-c1c(Br)cc(N)cc1Br |  | 12.5 µM (active) |
| COc1cc(Nc2nc3ccccc3n3nnnc23)cc(OC)c1OC |  | 13 µM (active) |
| Cc1sc2nc(SCC(=O)N3CCOCC3)[nH]c(=O)c2c1-c1ccccc1 | -14.6% (inactive) |  |
| COc1ccc(/C=C2\Oc3cc(OC(=O)N4CCOCC4)ccc3C2=O)c(OC)c1 | -8.95% (inactive) |  |
| CC(/C=N/NC(=O)c1cc(-c2ccccc2)nc2ccccc12)=C\c1ccco1 |  | 3.14 µM (active) |
| Cc1ccc(CNC(=O)c2cccc3c2C(=O)c2ccc(N4CCC(C)CC4)cc2S3(=O)=O)cc1 |  | 14.6 µM (active) |
| CCOc1cc(-c2nnc(SCC(=O)NCc3ccccc3)nc2-c2ccc(OC)c(OCC)c2)ccc1OC |  | 2.31 µM (active) |
| Cc1ccc(S(=O)(=O)Nc2nc3ccccc3nc2Nc2cccc(S(=O)(=O)N3CCCC3)c2)cc1 |  | 3.26 µM (active) |

| SMILES | activity, negative = inhibitor | Potency |
| --- | --- | --- |
| CCC1CCCCN1CCCNC(=O)c1ccc2c(c1)N(Cc1ccccc1F)C(=O)c1ccccc1S2(=O)=O (centres undefined) |  | 4.11 µM (active) |
| CCN(Cc1ccccc1)c1ccc(/C=C(\C#N)c2ccccn2)cc1 | -14.8% (inactive) |  |
| CC(C)n1cc(/C=C/c2cc[n+](C)cc2)c2ccccc21 |  | 0.0559 µM (active) |
| COc1ccc(-c2cnc3c(c2)CCC3(C#N)C#N)cc1 |  | 14 µM (active) |
| O=C(/C=C/c1ccncc1)c1cc(Cl)ccc1O | -16.9% (inactive) |  |
| CC1CCN(C(=O)C(C)Sc2nc(-c3ccccc3)cc(C(F)(F)F)n2)CC1 (centres undefined) | -2.71% (inactive) |  |
| COCCCN(C(C)=O)c1nc(-c2ccc(OC)cc2)cs1 |  | 17.7 µM (active) |
| COCc1cc(C)nc(SCC(=O)Nc2ccc3[nH]c(=O)[nH]c3c2)c1C#N | -19.9% (inactive) |  |
| COc1ccc2oc(=O)c(-c3nc4ccccc4o3)cc2c1 |  | 14.6 µM (active) |
| Cc1ccc(/C=N/NC(=O)c2nc3nc(C)cc(C)n3n2)cc1 | 7.3% (inactive) |  |
| O=S(=O)(Nc1ccc(C(O)(C(F)(F)F)C(F)(F)F)cc1)c1ccc(Cl)c2nonc12 | -13.6% [at 36.9 µM] (inactive) |  |
| O=[N+]([O-])c1ccc(N/N=C/c2sc(N3CCOCC3)nc2-c2ccccc2)c(S(=O)(=O)Nc2ccccc2Cl)c1 |  | 5.8 µM (active) |
| O=C(C[C@@H]1C/C=C/CC[C@H](Cc2ccc(F)cc2)C(=O)OC[C@@H](Cc2ccccc2)NC1=O)N[C@H](CO)Cc1ccccc1 |  | 16.4 µM (active) |
| CCn1c(CNC(=O)C23CC4CC(CC(C4)C2)C3)nnc1SCC(=O)Nc1ccc(OC)cc1 | 0.0525% (inactive) |  |
| C=CCN=c1scc(-c2ccc(F)cc2)n1/N=C/c1ccccn1 | -0.0772% (inactive) |  |
| CCCCCCc1cc2cc(-c3nnc(-c4ccccc4OC)o3)c(=O)oc2cc1O |  | 1.98 µM (active) |
| COc1ccc(Nc2nc3cc(C)ccc3cc2C#N)c(OC)c1 |  | 1.58 µM (active) |
| CN(CC(=O)Nc1ccc(Cl)c(C(F)(F)F)c1)C(=O)c1ccc(S(=O)(=O)N2CCOCC2)cc1 |  | 4.44 µM (active) |
| COC(=O)c1sccc1NC(=S)Nc1cc(C)cc(C)c1 | 7.32% (inactive) |  |
| COc1ccc2[nH]c3c(c2c1)CCNC3c1ccc([N+](=O)[O-])o1 (centres undefined) |  | 18.4 µM (active) |

— PubChem BioAssay AID651815 (National Center for Advancing Translational Sciences (NCATS), 2012)
